# Results taken from PubChem BioAssay AID1671202 (University of Kansas High Throughput Screening Laboratory, 2021).
# Where “and” joins values, the source holds several entries; their conditions need not be identical. Identical values can stand only once. Screen size: about 190,000 compounds; about 6,900 (3.6%) were called active. The sample holds actives, similar compounds and a random draw of the others, so the mix is not that of the screen. Cut-off read from the data, not from the text of the source: active = inhibition above about 50%; inactive = the rest. More than one record can exist for a structure, and the calls need not agree.
# Target: Huntingtin (Homo sapiens) (UniProt P42858)
# Test: mutant huntingtin-calmodulin interaction inhibitors – biochemical, AlphaScreen, primary screen (AID 1671202);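 note: 0% = both proteins with DMSO and 100% = one protein alone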
# Settings: AlphaScreen His-mHTT/GST-CaM binding, luminescence; at 15 µM, stronger effect = higher value
# Huntingtin (Homo sapiens), sequence (P42858 whole entry, looked up, stated change not applied): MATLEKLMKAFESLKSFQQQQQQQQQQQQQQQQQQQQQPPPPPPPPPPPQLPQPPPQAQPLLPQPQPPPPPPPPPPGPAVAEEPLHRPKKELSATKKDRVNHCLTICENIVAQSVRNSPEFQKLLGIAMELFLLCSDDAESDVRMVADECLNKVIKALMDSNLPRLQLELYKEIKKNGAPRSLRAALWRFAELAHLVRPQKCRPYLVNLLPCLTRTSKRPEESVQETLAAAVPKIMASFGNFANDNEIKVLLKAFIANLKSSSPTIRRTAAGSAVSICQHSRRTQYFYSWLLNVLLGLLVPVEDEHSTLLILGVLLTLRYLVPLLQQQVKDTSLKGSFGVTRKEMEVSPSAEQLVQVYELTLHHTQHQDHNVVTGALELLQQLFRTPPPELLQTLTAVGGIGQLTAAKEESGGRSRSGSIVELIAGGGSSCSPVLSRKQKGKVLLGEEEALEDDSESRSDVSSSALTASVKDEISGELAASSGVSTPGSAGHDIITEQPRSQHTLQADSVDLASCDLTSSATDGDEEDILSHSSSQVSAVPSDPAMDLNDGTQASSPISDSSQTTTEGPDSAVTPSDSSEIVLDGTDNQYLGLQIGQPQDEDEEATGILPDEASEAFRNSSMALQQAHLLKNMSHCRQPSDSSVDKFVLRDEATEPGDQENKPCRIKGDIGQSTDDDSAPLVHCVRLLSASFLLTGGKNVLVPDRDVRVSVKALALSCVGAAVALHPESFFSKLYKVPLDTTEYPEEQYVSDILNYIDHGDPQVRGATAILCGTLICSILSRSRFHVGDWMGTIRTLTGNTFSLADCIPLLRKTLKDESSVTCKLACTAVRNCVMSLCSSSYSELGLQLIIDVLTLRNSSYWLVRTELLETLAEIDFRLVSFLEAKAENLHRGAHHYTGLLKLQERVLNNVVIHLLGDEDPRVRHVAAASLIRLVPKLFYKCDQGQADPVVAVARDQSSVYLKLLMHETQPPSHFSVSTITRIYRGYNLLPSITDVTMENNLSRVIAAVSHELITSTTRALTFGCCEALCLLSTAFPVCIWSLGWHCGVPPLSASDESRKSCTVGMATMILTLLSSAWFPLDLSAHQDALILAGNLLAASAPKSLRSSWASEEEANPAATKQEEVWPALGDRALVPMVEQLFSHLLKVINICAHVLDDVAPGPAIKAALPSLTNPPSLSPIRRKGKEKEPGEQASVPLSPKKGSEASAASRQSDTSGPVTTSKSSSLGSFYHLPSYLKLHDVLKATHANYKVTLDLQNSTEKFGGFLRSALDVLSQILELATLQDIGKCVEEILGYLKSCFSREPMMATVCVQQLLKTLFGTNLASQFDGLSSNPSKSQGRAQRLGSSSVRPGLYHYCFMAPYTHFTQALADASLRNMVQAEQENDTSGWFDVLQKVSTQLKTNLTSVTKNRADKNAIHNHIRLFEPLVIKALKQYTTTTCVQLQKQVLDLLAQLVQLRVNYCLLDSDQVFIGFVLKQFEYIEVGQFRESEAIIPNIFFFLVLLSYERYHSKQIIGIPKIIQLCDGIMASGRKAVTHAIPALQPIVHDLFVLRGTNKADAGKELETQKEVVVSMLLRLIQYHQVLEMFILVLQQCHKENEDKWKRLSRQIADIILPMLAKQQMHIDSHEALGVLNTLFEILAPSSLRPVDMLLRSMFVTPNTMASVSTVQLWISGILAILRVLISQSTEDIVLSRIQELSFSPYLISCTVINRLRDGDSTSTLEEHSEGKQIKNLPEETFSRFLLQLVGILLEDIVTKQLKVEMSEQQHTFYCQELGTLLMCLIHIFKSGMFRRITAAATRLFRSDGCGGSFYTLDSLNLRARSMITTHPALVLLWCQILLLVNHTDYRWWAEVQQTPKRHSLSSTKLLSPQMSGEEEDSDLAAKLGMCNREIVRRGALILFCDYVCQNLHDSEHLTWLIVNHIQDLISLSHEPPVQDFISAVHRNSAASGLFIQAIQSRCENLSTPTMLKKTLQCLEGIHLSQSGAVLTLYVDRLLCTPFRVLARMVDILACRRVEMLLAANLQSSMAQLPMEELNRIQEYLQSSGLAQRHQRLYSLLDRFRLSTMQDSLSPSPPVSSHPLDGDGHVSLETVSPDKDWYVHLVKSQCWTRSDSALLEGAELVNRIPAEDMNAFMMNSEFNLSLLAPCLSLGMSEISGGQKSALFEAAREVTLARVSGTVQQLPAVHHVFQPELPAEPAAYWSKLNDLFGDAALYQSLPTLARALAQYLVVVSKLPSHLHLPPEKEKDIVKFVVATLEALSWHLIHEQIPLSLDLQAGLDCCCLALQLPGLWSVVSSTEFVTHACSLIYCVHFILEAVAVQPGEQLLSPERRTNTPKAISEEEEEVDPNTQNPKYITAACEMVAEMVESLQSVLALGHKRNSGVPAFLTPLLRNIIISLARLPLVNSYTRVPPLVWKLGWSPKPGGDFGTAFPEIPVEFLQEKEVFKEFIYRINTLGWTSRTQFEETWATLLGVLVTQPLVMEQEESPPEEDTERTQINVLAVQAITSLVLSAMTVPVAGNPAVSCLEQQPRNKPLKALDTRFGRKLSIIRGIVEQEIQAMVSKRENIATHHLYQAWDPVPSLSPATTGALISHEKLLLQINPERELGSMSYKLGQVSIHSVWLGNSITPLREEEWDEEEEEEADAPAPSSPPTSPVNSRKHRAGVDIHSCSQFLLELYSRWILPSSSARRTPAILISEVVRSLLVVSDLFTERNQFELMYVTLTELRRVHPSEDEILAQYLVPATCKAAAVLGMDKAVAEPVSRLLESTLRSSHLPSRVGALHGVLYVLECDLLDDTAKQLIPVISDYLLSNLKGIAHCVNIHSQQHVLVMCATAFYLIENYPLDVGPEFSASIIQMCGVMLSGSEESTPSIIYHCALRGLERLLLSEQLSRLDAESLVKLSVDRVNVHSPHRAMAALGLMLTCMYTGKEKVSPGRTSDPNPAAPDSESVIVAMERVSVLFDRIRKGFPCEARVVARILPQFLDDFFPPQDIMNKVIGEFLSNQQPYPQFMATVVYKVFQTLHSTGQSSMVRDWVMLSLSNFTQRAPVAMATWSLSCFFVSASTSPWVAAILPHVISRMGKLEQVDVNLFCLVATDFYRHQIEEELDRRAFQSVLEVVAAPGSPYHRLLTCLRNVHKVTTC
row,SMILES,inhibition
1,C=CCNC(=O)C(=O)NCc1ccccn1,-1.5% (inactive)
2,COc1ccc(NC(=O)N2CCCC2c2nc(-c3ccccc3C)no2)cc1 (centres undefined),7.96% (inactive)
3,O=C(NCc1ccco1)C1CN(S(=O)(=O)c2cccs2)CC12CCCCC2 (centres undefined),2.15% (inactive)
4,Cc1ccccc1NC(=O)NCc1ccsc1,-8.6% (inactive)
5,Cc1ccc(C(=O)COc2ccccc2Cl)cc1C,-114% (inactive)
6,O=C1C2CC(Br)C(Br)CC2C(=O)N1c1ccc([N+](=O)[O-])cc1 (centres undefined),0% (inactive)
7,CNC(=O)N1CCCC(c2cccc(C(=O)NCc3ccccc3C(F)(F)F)c2)C1 (centres undefined),-2.02% (inactive)
8,CCN1C(=Cc2cc[n+](-c3ccccc3)cc2)C=Cc2ccccc21,65% (active)
9,Cc1cc2[nH]c(C(=O)Nc3ccccc3F)c(CN3CCOCC3)c2s1,23% (inactive)
10,Cc1n[nH]c(C)c1S(=O)(=O)N1CCC(C(=O)Nc2ccc(Br)cc2)CC1,-8% (inactive)
11,CCn1cc(-c2ccccc2)cc1C(=O)NCc1ccccn1,47.4% (inactive)
12,Cc1noc(-c2nn(C)c3c2CN(C(=O)Nc2cccc(C(F)(F)F)c2)CC3)n1,28.3% (inactive)
13,CC1=Nc2c(ccc3cccnc23)C1(C)C,66.6% (active) and 14.1% (inactive)
14,COCC(C)(O)CNC(=O)C(=O)NCc1ccc(C)cc1 (centres undefined),-17.7% (inactive)
15,CC(C)C1(CCN(Cc2ccc3c(c2)OCO3)C(=O)c2ccco2)CCOC(C)(C)C1 (centres undefined),-2.26% (inactive)
16,O=C(Nc1ccccc1-c1nc2ccccc2[nH]1)c1ccccc1Br,51% (active)
17,O=C1C[C@H]2C=CCc3cccc(c32)CN1Cc1ccccc1,100% (active)
18,CC(C)CCNC(=O)C1(C)CCC(=O)N1Cc1ccc(OC(C)C)cc1 (centres undefined),0.89% (inactive)
19,O=C1CSC(c2ccccc2[N+](=O)[O-])N1c1ccc(Oc2ccccc2)cc1 (centres undefined),59% (active)
20,CCCNC(=O)c1nn2c(c1Cl)NC(c1ccc(Cl)cc1)CC2C(F)(F)F (centres undefined),9% (inactive)
21,COC(=O)c1ccc(NC(=O)C(c2ccccc2)n2cccc2)cc1 (centres undefined),75.5% (active)
22,CN(CC(=O)N1N=C(c2cccs2)CC1c1ccccc1F)C(=O)C1CCCC1 (centres undefined),23% (inactive)
23,Cc1cccc(OCC(=O)N2CCCC(OCc3nc(C)no3)C2)c1 (centres undefined),-7.37% (inactive)
24,Cc1c(O)ccc(-c2[nH]ncc2Oc2ccccc2)c1O,54.4% (active) and 53% (active)

row,SMILES,inhibition
1,COc1cc(CN2CCN(Cc3cc(OC)c(OC)cc3OC)CC2)cc(OC)c1,7.3% (inactive)
2,O=C(COc1ccc([N+](=O)[O-])cc1)c1ccc(O)cc1O,2.4% (inactive)
3,CCC(C)NC(=O)Cn1cnc2c(oc3ccccc32)c1=O (centres undefined),-6.1% (inactive)
4,Cc1cc(C(=O)N2CCOCC2)c2cccc(-c3cccs3)c2n1,-5.8% (inactive)
5,Cc1ccc(C(=O)Nc2cnc(N3CCCCC3)nc2)c(C)c1,9.7% (inactive)
6,Cc1nn(C)c(C)c1Nc1ccc(N2C(=O)CCCC2=O)cc1[N+](=O)[O-],1% (inactive)
7,CC(=O)c1c(C(C)=O)c(C)n(Cc2ccco2)c1C,1.2% (inactive)
8,COc1ccc([C@@H]2C[C@H](c3ccccc3)Oc3cc(OC)ccc32)cc1,-9.3% (inactive)
9,Cc1cc([N+](=O)[O-])nn1CCCC(=O)Nc1cc(Cl)ccc1O,2% (inactive)
10,CCOc1ccccc1N1CCN(CC2CC3C=CC2C3)CC1 (centres undefined),3.9% (inactive)
11,OCCNc1ncnc2sc3c(c12)CCCCC3,1.3% (inactive)
12,CCn1cc(CCNC(C)=O)c2cccnc21,-8.1% (inactive)
13,CCOc1ccc(Br)c(/C=C2\C(=O)Nc3ccc(Br)cc32)c1,31% (inactive)
14,CC(=O)N1CCc2c(sc(NC(=O)c3cc(C)oc3C)c2C(N)=O)C1,-3.5% (inactive)
15,COc1ccc(-c2cc(C(F)(F)F)n3nc(C(=O)N4CCC(C)CC4)cc3n2)cc1OC,4% (inactive)
16,CCOc1cc(/C=C2\NC(=O)NC2=O)cc(Cl)c1OCc1ccc([N+](=O)[O-])cc1,74% (active)
17,CCc1ccc(CN2CCC(C(=O)N3CCN(Cc4ccccc4)CC3)CC2)cc1,36.4% (inactive)
18,Cc1cc(N2N=NC3C(=O)N(c4ccc(F)cc4)C(=O)C32)ccc1Br (centres undefined),-11.3% (inactive)
19,COc1ccc(C(=O)N2CCC(c3nc(CNC(=O)C4CCC4)cs3)CC2)cc1,5.04% (inactive)
20,O=C(Nc1ccccc1[N+](=O)[O-])c1c(F)cccc1F,2.8% (inactive)
21,COc1ccc(-c2cc3nc4c(c(=O)n3[nH]2)CN(C(=O)CSc2ccccc2)CC4)cc1,9.49% (inactive)
22,COc1ccccc1N1CCN(C(=O)C(c2ccccc2)c2ccccc2)CC1,38.2% (inactive)
23,CCN1c2ccc(C)cc2C(=O)NC12CCN(C(=O)c1cc(F)cc(F)c1)CC2,3.5% (inactive)
24,CN(Cc1ccccc1)C(=O)c1ccc(N2CC3CC(C2)c2cccc(=O)n2C3)c([N+](=O)[O-])c1 (centres undefined),9% (inactive)

row,SMILES,inhibition
1,O=C(NC1CCCC1)C1CCNCC1,-0.4% (inactive)
2,CCNC(=O)C1Cc2ccc(OC)cc2N2CCN(Cc3ccc(Cl)cc3)CC12 (centres undefined),93.9% (active)
3,CCCOc1ccc(C2C3=C(CC(C)(C)CC3=O)Nc3ccc4ncccc4c32)cc1 (centres undefined),49% (inactive)
4,NNc1ncnc2sc3c(c12)CCCC3,100% (active)
5,C(=C\c1ccccc1)/CN1CCN(CC2CCCCC2)CC1,3.7% (inactive)
6,Cc1ccc(-c2ccc(CN3C(C(C)C)C(=O)N(Cc4cn(CCC5OCCO5)nn4)CCS3(=O)=O)cc2)cc1 (centres undefined),14.9% (inactive)
7,Cc1cccc(NS(=O)(=O)c2ccc3[nH]c4c(c3c2)CCCC4)c1,98.9% (active)
8,CC(=O)N1CCc2[nH]c3ccc(C(=O)NC4CCCCC4)cc3c2C1,9.6% (inactive)
9,CC(NC(=O)CN1CCOCC1)C1CC1 (centres undefined),-8.9% (inactive)
10,NS(=O)(=O)c1ccc(C(=O)NCCOc2ccc(-c3ccccn3)nn2)cc1,100% (active)
11,COc1cccc(/C=C2\SC(=N)N(c3ccc(F)cc3)C2=O)c1,3% (inactive)
12,O=C(Nc1c2c(nn1-c1ccc(Cl)cc1)CSC2)c1cccc(Br)c1,50% (active)
13,Cc1ccc(C(=O)N2CCC(CC(=O)NCCN3CCCCCC3)CC2)cc1,13.3% (inactive)
14,COc1ccccc1-c1nc(C2CCN(C(=O)C3COc4ccccc4O3)CC2)no1 (centres undefined),34.9% (inactive)
15,COc1ccc(N2CCN(C(=O)CSCc3ccccc3)CC2)cc1,20.7% (inactive)
16,O=C(Nc1ccc(N2CCCCC2)nc1)C1CC1,-1% (inactive)
17,O=C(NCc1cccnc1)c1cc(-c2ccccn2)nc2ccccc12,34% (inactive)
18,O=C(Cc1ccccc1Cl)NCC1CCN(c2cc(-c3ccncc3)[nH]n2)CC1,-5.18% (inactive)
19,COc1ccc([C@H]2C[C@@H](n3cc(COC(=O)c4ccccc4)nn3)[C@H](O)CN2C(=O)c2cccs2)cc1,23.6% (inactive)
20,O=C1CS/C(=C(\C(Cl)=C(Cl)Cl)[N+](=O)[O-])N1c1ccc(Cl)cc1,33% (inactive)
21,CCCc1cc(C2CCCN2Cc2cn[nH]c2-c2cccc(OC)c2)no1 (centres undefined),-7.21% (inactive)
22,Fc1ccc(Nc2ncc3c(n2)CCN(Cc2ccccc2)C3)cc1,-7.34% (inactive)
23,COc1ccc(-c2c(C)cc3oc(=O)cc(-c4ccccc4)c3c2C)cc1OC,-2.2% (inactive)
24,CCCN1CCN(c2ncnc3c2nc2n3CCCC2)CC1,-1.5% (inactive)

row,SMILES,inhibition
1,COc1ccc(C)cc1NC(=O)N1CC2CC(NC(=O)c3cccs3)C1C2 (centres undefined),3.7% (inactive)
2,CC(Oc1ccc(Cl)cc1)C(=O)N1CCn2c(nnc2C(C)C)C1 (centres undefined),2.1% (inactive)
3,COc1cc([N+](=O)[O-])ccc1N=Cc1c(C)[nH]n(-c2ccccc2C)c1=O,57% (active)
4,Cc1ccc(N=Cc2ccc(Cl)cc2Cl)c(O)c1,12% (inactive)
5,COc1ccc(N2COc3ccc4c(=O)c(-c5ccccc5)coc4c3C2)c(OC)c1,75.6% (active)
6,CCOC(=O)c1sc(NC(=O)CN2C(=O)c3ccccc3C2=O)c(SC#N)c1C,0.3% (inactive)
7,Cc1ccc(CN2CCc3nc(N4CCCC4)ncc3C2)cc1,12.2% (inactive)
8,CCN(CC)CCNC(=O)C1CCN(c2nnc3ccccn23)CC1,5.6% (inactive)
9,COc1ccc(-c2c(-c3ccc(OC)cc3O)nc(C)nc2C(F)(F)F)cc1,-2.9% (inactive)
10,Cc1ccc(-c2csc(NC(=O)c3ccc([N+](=O)[O-])cc3)n2)c(C)c1,10.4% (inactive)
11,Cc1[nH]c(=O)[nH]c(=O)c1S(=O)(=O)NC1=NCCS1,3% (inactive)
12,COc1ccc(C2C(=C(O)c3ccc(C)cc3)C(=O)C(=O)N2c2ccccn2)cc1 (centres undefined),2.6% (inactive)
13,COc1ccc(CNC(=O)CC2CCN(C(=O)c3[nH]c(C)c(C)c3C)CC2)cc1,11.4% (inactive)
14,O=C(CSc1nc(-c2ccccc2)nc2c1CCCC2)c1ccc(O)c(O)c1,52% (active)
15,Cc1ccc(-c2csc(/C(C#N)=C/c3ccc([N+](=O)[O-])cc3)n2)cc1,12.1% (inactive)
16,COc1ccc(C2CC(C(F)(F)F)n3ncc(C(=O)Nc4cc(C)ccc4C)c3N2)cc1OC (centres undefined),27% (inactive)
17,CCC(CC)NC(=O)C1CCc2nc(N3CCN(C(C)=O)CC3)sc2C1 (centres undefined),11.6% (inactive)
18,Clc1ncnc2sc3c(c12)CCCCC3,-7.58% (inactive)
19,Cc1cccc(C(=O)N2CCCC(C(=O)NC3CCCC3)C2)c1 (centres undefined),25.1% (inactive)
20,COc1ccccc1NC(=O)Nc1nc(CC(=O)N2CCc3ccccc32)cs1,14.7% (inactive)
21,Cc1cc2c(cc1C)NC1(C[C@H]3CCC(=O)N4CC[C@@H](C1)[C@@H]34)C(=NC(C)(C)CC(C)(C)C)N2 (some centres undefined),96.4% (active)
22,Cc1ccc(NC(=O)CSC2=NC(C)(C)N=C2c2ccccc2)c(C)c1,-6.5% (inactive)
